Measurements from PubChem BioAssay AID1347426 (Functional Genomics Laboratory (NCATS/FGL), 2020).
About 1,400 (4.5%) of roughly 31,000 sequences were called active. The full list was thinned out, with actives kept by preference. Values without a mark were called inactive.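 How the source made its calls: active means median seed-adjusted z-score above 1 or below -1; inactive means the rest.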

Test: Novel Modifiers of Survival Motor Neuron (SMN) Protein: Gene Identification via Genome-wide siRNA Screen
Details: HEK293T SMN2-luciferase reporter, siRNA knockdown, 72 h; actives lie on both sides
Description: Spinal muscular atrophy (SMA) is the most common neuromuscular autosomal recessive disorder and one of the leading genetic causes of infant death. SMA results from mutations inducing loss of function or deletion in the survival of motor neuron-1 gene (SMN1), leading to deficiency of the survival motor neuron (SMN) protein. Although a second nearly identical gene, SMN2, is retained in humans, its expression primarily produces an aberrantly spliced isoform that is largely unstable and quickly degraded. We performed a genome-wide RNAi screen using a cell-based reporter assay to identify genes and pathways that modulate SMN protein stability. The screen identified over 200 genes that led to the greatest increase or decrease in luciferase expression.
Using HEK293T cells stably expressing a luciferase reporter that combines the promoter and splicing based cassettes in tandem with the major portion of the native SMN2 cDNA with luciferase, we performed a genome-wide RNAi screen to identify modulators of SMN protein levels. Luciferase is expressed when full-length SMN protein is generated with luminescence signal proportional to SMN protein levels. Our luciferase-based reporter assay was used to screen Ambion Silencer Select Human Druggable Genome siRNA library (10418 genes, 3 unique siRNAs per gene) using lipid-based reverse transfection.
Briefly, 1 pmol of each siRNA was spotted to a well of a 384-well plate (Corning, Corning, NY) and 20 microL of serum-free DMEM containing […] of Lipofectamine RNAiMax (Life Technologies, Carlsbad, CA) was then added to each well. Transfected cells were maintained at 37 degrees C in 5% CO2 for 72 hours, 20 microL of ONE-Glo Reagent (Promega) was added to wells for luciferase quantification. Raw luminescence reads were normalized to Ambion(R) Silencer(R) Negative Control #2 siRNA, then log10 transformed. A robust statistical measure of median absolute deviation (MAD) to standardize siRNA activities from each screen. Common Seed Analysis was used to help prioritize clean hits as opposed to those appearing to arise from seed based off-target effects. Candidate modulators were defined as the genes having a MAD score greater than 1.0 or less than -1.0.

Sequence | median seed-adjusted z-score
GGAGUUUCCCAUCAAACGATT against PADI4 | 0.417
GGAUCGCUGUCUCUAACUUTT against RRM1 | -5.51 (active)
GAGCUGACUUUCUGACCAATT against RAB7A | 0.169
GGAAAACGGCAUUGCAGAATT against SLC23A2 | -0.0585
GGAAGUAAAUGUUGUUUUATT against CCL11 | -0.221
GGUUGACAAAUGCAGGAUATT against RIOK2 | -0.16
CCAGGGACCAAGAGAAAGATT against RCE1 | -1.19 (active)
GGAUGCUUCUGAAUAGAAATT against BIRC7 | -1.44 (active)
AGUGCAAAAACGUGCUGAATT against AURKAIP1 | 0.067
GAUUCCCUGCAUCAACUAATT against SQLE | -1.14 (active)
CAUCGUCUCUGCUGACAAATT against TUBAL3 | 1.05 (active)
CGUAUAUAGAGUUCUCAGATT against PABPN1 | -0.757
GCUAUUGAAAGUACACCUATT against NARG1 | -1.02 (active)
GAUAUGUAUUCAUACUAAUTT against SNX10 | 0.391
GGUCCUAAGUUUGAAGUCATT against FRMPD2 | -0.329
CGGAUAUUCCUGAACGCAATT against MARK3 | 0.271
GCAAAUGGGAGGUUGGAAATT against ZIK1 | -0.0627
GUAGGAUUGUUUAGUGUAATT against CACNA1D | -0.0856
CUCCAGAUAUAGACCUCAATT against TRIM22 | 0.363
CCCAGGAAGUUCUACUACATT against HS6ST1 | -0.436
GGACAACGAUAACCGAUCATT against CA1 | 0.262
GCCUCAGUGUUAUUCGAUATT against MAP1B | 0.139

Sequence | median seed-adjusted z-score
CCAGGAGAUCUUUGCCUUUTT against SLC4A3 | -0.7
GUCUUGUAGAAAUCUCAGATT against RFC3 | 0.733
GCAGUAUAUUACAAACAAATT against NAT2 | -0.0495
GGAAUUUCGGCACUCAGAATT against CHIT1 | -0.578
CCUCCUCACCAAACCCAUUTT against SLC5A1 | -0.812
CCCUCAUCAAGAACUUUCATT against S100A14 | 0.0172
GGAAUUUUUCGGGUGGUUATT against ELF5 | -0.45
GCAACGGUGCUUUCCCAGATT against CASKIN1 | 0.555
GGAACGCAGUCAGAUUUGATT against CA5B | 0.317
CAAGUUCCUUAACAAGGAATT against EIF2B4 | 0
GUAUAUGACUGUACACUCATT against AGPAT4 | 0.149
GAGAGAAUCAUUACGAAAATT against MTMR2 | 0.495
GCUGUAAACAGUCAUCAGATT against ZNF180 | 0
CGGUAAUAGCAAUUCAGCATT against HEATR6 | 0
GACUAGUACUUACGGCUUUTT against RBM15 | -0.409
GCUCGGAUAUGCUCCAGGATT against TMPRSS5 | 1.25 (active)
GCGGUAAACUCGACACGUUTT against MARK3 | 0.271
UCAACAUCGUCUACCAGGATT against SCNN1D | -1.8 (active)
CUAGAGUCGCUGUUGAAGATT against DRAP1 | 1.08 (active)
CCGUGCUGACCUCCAAAUATT against HBA1 | -1.03 (active)
GCAGGAGUUUGUUUAAUGATT against UGT1A10 | 0.286
CAAAUCCUAUAGUAUAACATT against RPS6KC1 | 0.344

Sequence | median seed-adjusted z-score
AAACAAUCCGAAAAUAUGATT against KLK13 | 0.452
GAAGAGAACUUCUGCCGUATT against MST1 | -1.47 (active)
CAGGUGCUUCGUUUCCUGATT against ARHGAP1 | -1.14 (active)
GCCUCCACGGAAGAUGUAATT against ZNF746 | 0.1
GGCUAUGAUCAAAUCCUUATT against SLC17A4 | 0.262
GGAUAACACUAAGUUUAGATT against SFRS1 | -1.66 (active)
AGACCGUAAUUAUCGUCCUTT against EDG1 | -0.316
UCCCGUUCCGUACGACUUATT against DHRS7C | -0.398
CCACAUGCUUCAAACAUCATT against TOR1A | -0.231
GAACUUACCUUCAACUACATT against NSD1 | -0.372
GAUCCGCACGGACUGCUUUTT against ACVRL1 | -0.361
GGAAGGCUUUUAGCAAUGATT against ZNF570 | 0.662
GGAGACUAGUGGUGGGAUATT against CCL16 | -0.308
CACCAGCUAUGAACGAGAATT against THOC2 | -1.22 (active)
CGGCACAUCCUGCUUUGUUTT against ZNF213 | 1.37 (active)
GGAAGAUCGAAAGUGCGAATT against GZMB | -0.0378
GACUUGUGAUACAAGCGUATT against RAD23B | 0.639
GAUCCUGAGUUAGAGAAGATT against METTL3 | 0.261
AGGAGCUUGUUGAUCCCUATT against SLC7A8 | -0.134
GCCUGUCCCAGACCAUUGATT against KLC4 | 0
GAUAUUUGAUUGAUGUAGATT against DUSP11 | -0.0184
CUAGUGAUCUUUUAGAGUUTT against CSGALNACT2 | 0.236

Sequence | median seed-adjusted z-score
GGCAUUCGCUUGAACAGCATT against DRG1 | 0.336
CGGGCAUUCUUAUUAGUCATT against SLC2A2 | -0.498
GGAUGCCCACUGUAUCAUATT against MYST2 | -1.46 (active)
GAGUGAUAUGGAUAGUGAATT against TTC18 | -1.15 (active)
CCAUUUGAGGUGAACCGUATT against RFWD3 | 0.554
CCACCUCUACCAAACAUUUTT against IL2RG | -0.155
GUGUAGCACUGACCAAGAATT against RCAN3 | 0.544
GGGAAACGAUAUUCAUACATT against ADAMTS19 | -0.39
GCGGAAAGGUGGACUUUGATT against CABP2 | 0.323
CGGACCGGCAGAGAACAAATT against PLA2G10 | 1.07 (active)
GAGCAACAGUCACCAGAUATT against MAT2A | -1.9 (active)
CCACUAGCACAUUCCGCAATT against RBP2 | 0.0132
GCAUGUUAAUGGGUUUAAUTT against GNAS | -0.531
GCACUGCGACUGUACUCUATT against LRRC3B | 0
CCAUUAACGAGCUGCUUAATT against PLK1 | -2.57 (active)
GCCCAUAUUUCAUCGUGUATT against NPY | -0.0606
GCAUGUACCAGGUUCAGUATT against LRFN1 | 0.605
GGGCUGGAUUGGUACAGGATT against HS3ST2 | 0.133
CAGUCGAUGUCCAUGAAUATT against LRRN1 | -0.407
CGGAUACGCUAAAAAUCAATT against B3GNTL1 | 0
CAGGUAUUCUGGUCAAUAUTT against ATL3 | 0.201
CCAUCAACACUGAAUUGCATT against SEC22B | -0.106

Sequence | median seed-adjusted z-score
GCAUUUGCCCAGUUCAUGATT against RBM28 | 0.649
GCAUGAUGGUAUUGAGCUUTT against MS4A6A | 0.174
CGAUUAUUGUGAGCCUAAUTT against JAG1 | -0.32
GGAGGACGGCUUCUACGAATT against KCNJ9 | -0.0832
GAUAUUUGCCUAUGCCUUUTT against ZMYND19 | 0.369
CUAUAUGAAUCACUAUACATT against ZNF181 | -0.154
GAACAGAUCCGGAAGAAGATT against NR1H2 | 0.069
GGAACAACGGUGGAGAUUUTT against ITGB5 | -0.00882
GCCUGGAUAACAUCACUGATT against AIM2 | 0.0646
GGAUGUUCGUCAUAUUGAATT against IRAK3 | 0.155
CAGGAUAUCGAAUCCCUAATT against PPFIA2 | 0.176
GAACAUAUCAAGACCGGUUTT against MED30 | -2.06 (active)
CAACCAGACUAUUCGGACATT against PPP1R10 | 1.41 (active)
GGAUGUCACUGUUUCUGGATT against CLIC6 | -0.00828
GGAUUGAAAACAAACUCUATT against RET | -0.931
GGCUAACAUUAGAACACUUTT against MED6 | -2.15 (active)
GGAGAUCCGUGAUGUAACATT against RUVBL2 | -0.0764
GGAGGUUUGUAGAAUAUGUTT against XYLT1 | -0.274
GGCUUUUAGCCUGAAGAAATT against PRDM5 | -0.463
GAUCAGGACUUUAUGUUCATT against ZNF225 | 0.0761
GAUGCGCACUCAGUCCUUATT against MLLT4 | -0.0762
